Experiment [1] relates to Wnt5a (protein binding on small-molecule microarray). Description: Wnt5a binders on small-molecule microarray, primary screen, biophysical, 635/667 nm fluorescence (AID 1142).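 Also: fluorescence read at 667 nm with signal to noise per printed feature.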 To be noted: 635 nm fluorescence, higher = more signal.
Experiment [2] is described as follows: cell viability in Huh7 cells, primary screen, cytotoxicity control for HCV replication inhibitor project, CellTiter-Glo luminescence, basal, 48 h (AID 1143).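 Also: Huh7 hepatoma cells carrying a hepatitis C replication reporter with no stimulus; test concentration not given here.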 The following applies: Huh7 HCV replicon, higher = more signal, called active from +8 up or from −8 down.
A short description of experiment [3]: P. aeruginosa biofilm formation inhibitors, primary screen, PAO1 strain, BacTiter-Glo luminescence, LB-PBS (AID 1144). The following applies: 12 h, higher = more signal.
Experiment [4] in a line: CREB reporter modulators without forskolin, primary screen, cell-based, PC12, CRE-LacZ reporter, unstimulated (AID 1145). The following applies: no forskolin, luminescence, 4.5 h, higher = more signal, called active from +8 up or from −8 down.
A short description of experiment [5]: CREB reporter modulators under forskolin, primary screen, cell-based, PC12, CRE-LacZ reporter, forskolin-stimulated (AID 1146).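 Also: PC12 cells with 6xCRE LacZ reporter stimulated by forskolin 10 µM; beta-galactosidase reporter signal reflecting CREB driven transcription.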 To be noted: luminescence, 4.5 h, higher = more signal, called active from +8 up or from −8 down.
For experiment [6], the target named is Streptavidin (Streptomyces avidinii) (UniProt P22629). The experiment is described as follows: streptavidin binders on small-molecule microarray, primary screen, artefact control for SMM compound annotation, biophysical, 635/667 nm fluorescence (AID 1147).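 Also: signal reflects streptavidin binding to arrayed compounds as a control protein.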 To be noted: streptavidin binding, higher = more signal.
Chain of Streptavidin (Streptomyces avidinii) (P22629 whole entry, looked up): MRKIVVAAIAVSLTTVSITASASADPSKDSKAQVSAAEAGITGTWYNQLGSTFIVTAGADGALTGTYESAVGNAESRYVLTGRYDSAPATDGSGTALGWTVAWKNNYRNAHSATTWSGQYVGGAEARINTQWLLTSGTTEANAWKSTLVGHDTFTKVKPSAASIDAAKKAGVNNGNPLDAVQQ
Experiment [7] is described as follows: small-molecule binders of probe aInhba, primary screen, biochemical, small-molecule microarray, 635/667 nm fluorescence (AID 1148).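 Also: score merges 667nm spot fluorescence with signal-to-noise for antibody binding to printed compounds.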 To be noted: higher = more signal.
For experiment [8], the target named is Torsin-1A (Homo sapiens) (UniProt O14656). The experiment is described as follows: torsin A binders from cell lysate, primary screen, small-molecule microarray, wild-type, 635/667 nm (AID 1149). The following applies: COS7 hTOR1A-WT lysate, 635 nm fluorescence, higher = more signal.
Chain of Torsin-1A (Homo sapiens) (O14656 whole entry, looked up): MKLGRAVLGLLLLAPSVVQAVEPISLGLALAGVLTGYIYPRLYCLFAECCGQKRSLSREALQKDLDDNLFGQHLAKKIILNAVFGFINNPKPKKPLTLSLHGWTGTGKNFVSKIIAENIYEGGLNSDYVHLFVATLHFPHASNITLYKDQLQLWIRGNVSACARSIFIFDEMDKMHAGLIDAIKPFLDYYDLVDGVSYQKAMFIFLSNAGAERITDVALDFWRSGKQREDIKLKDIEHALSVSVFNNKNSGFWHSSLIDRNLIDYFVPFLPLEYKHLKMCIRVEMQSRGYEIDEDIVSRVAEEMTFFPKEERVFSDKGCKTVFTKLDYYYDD
Experiment [9] has the same target. The experiment is described as follows: small-molecule binders of mutant TOR1A in lysate, primary screen, cell lysate, small-molecule microarray, COS7 lysate, 635/667 nm fluorescence (AID 1150).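 Also: score pools 667 nm emission and signal to noise measuring lysate protein binding.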 The following applies: COS7 hTOR1A mutant lysate, 635 nm fluorescence, higher = more signal.
Experiment [10] deals with Sonic hedgehog protein (Shh). The experiment is described as follows: small-molecule binders of Shh protein, primary screen, biochemical, small-molecule microarray, 635/667 nm fluorescence (AID 1151).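 Also: Shh protein binding to compounds spotted on small-molecule microarray slides; score combines spot fluorescence intensity with signal-to-noise across triplicate slides.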 To be noted: small-molecule microarray binding, 635 nm fluorescence; higher = more signal.
A short description of experiment [11]: E. coli DRC41 culture turbidity changes, primary screen, E. coli filamentation inducer project, strain DRC41, OD650, 48 h (AID 1152).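 Also: E. coli MC1000 strain DRC41 lacking acrAB efflux pump and sulA.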 The following applies: E. coli DRC41 (acrAB sulA), higher = more signal, called active from +8 up or from −8 down.
Experiment [12] can be described thus: small-molecule binders of probe aLefty1, primary screen, biochemical, small-molecule microarray, 635/667 nm fluorescence (AID 1153).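 Also: score merges spot fluorescence with signal-to-noise ratio from the scanned slide images.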 The following applies: higher = more signal.
Experiment [13] is described as follows: PSAC antagonists in infected red cells, primary screen, cell-based, P. falciparum Indochina, OD700, 1 h (AID 1154). The following applies: P. falciparum Indochina infected RBC osmotic lysis, higher = more signal, called active from +8 up or from −8 down.
The nature of experiment [14]: PSAC antagonists in infected red cells, primary screen, cell-based, P. falciparum Indochina, OD700, 2 h (AID 1155).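 Also: lysis reports solute entry through the parasite surface anion channel PSAC; channel blockers reduce lysis of infected cells.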 The following applies: P. falciparum Indochina infected erythrocytes, osmotic lysis OD700; higher = more signal, called active from +8 up or from −8 down.
A short description of experiment [15]: osmotic lysis modulators in infected erythrocytes, primary screen, PSAC antagonist project, cell-based, P. falciparum Indochina, OD700, 3 h (AID 1156). The following applies: higher = more signal, called active from +8 up or from −8 down.
Experiment [16] is described as follows: PSAC antagonists in infected red cells, primary screen, cell-based, P. falciparum Indochina, OD700, 18 h (AID 1157). To be noted: P. falciparum Indochina infected erythrocytes, osmotic lysis OD700, 18 h; higher = more signal, called active from +8 up or from −8 down.
A short description of experiment [17]: modulators of S6 phosphorylation in cells, primary screen, cell-based, A549, cytoblot, luminescence, serum-stimulated (AID 1158).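 Also: serum-stimulated A549 lung adenocarcinoma cells; signal is phosphorylated S6 detected by cytoblot immunostaining with HRP secondary.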 The following applies: A549 phospho-S6 cytoblot, 5 h, higher = more signal.
Experiment [18] addresses NADPH oxidase 2 (Homo sapiens) (UniProt P04839). The experiment is described as follows: NOX2-dependent H2O2 signal modulators, primary screen, NOX inhibitor project, cell-based, HEK293-NOX2, PMA-stimulated, Amplex Red fluorescence (AID 1159). Also: test concentration not given here. The following applies: 45 min, higher = more signal, called active from +8 up or from −8 down.
For experiment [19], the target named is NADPH oxidase 4 (Homo sapiens) (UniProt Q9NPH5). The experiment is described as follows: NOX4-dependent H2O2 signal modulators, primary screen, NOX inhibitor project, cell-based, HEK293-NOX4, tetracycline-induced, Amplex Red fluorescence (AID 1160). To be noted: 45 min, higher = more signal, called active from +8 up or from −8 down.
Chain of NADPH oxidase 4 (Homo sapiens) (Q9NPH5 whole entry, looked up): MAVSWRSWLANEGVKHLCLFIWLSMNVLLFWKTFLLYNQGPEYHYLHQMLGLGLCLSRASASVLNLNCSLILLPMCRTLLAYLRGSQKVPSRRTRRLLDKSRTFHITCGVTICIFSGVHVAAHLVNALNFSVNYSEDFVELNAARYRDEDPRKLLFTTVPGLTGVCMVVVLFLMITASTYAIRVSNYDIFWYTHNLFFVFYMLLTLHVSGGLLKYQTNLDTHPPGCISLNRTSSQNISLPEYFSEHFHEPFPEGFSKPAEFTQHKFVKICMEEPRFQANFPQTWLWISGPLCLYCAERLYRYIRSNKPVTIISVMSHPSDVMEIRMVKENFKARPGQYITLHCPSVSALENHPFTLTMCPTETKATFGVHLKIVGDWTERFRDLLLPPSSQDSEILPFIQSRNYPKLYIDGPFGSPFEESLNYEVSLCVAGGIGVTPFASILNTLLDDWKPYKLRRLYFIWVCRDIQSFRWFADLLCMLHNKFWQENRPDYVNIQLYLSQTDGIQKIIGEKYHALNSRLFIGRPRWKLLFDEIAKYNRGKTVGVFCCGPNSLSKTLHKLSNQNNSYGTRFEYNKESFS
The target in experiment [20] is NADPH oxidase 5 (Homo sapiens) (UniProt Q96PH1). The experiment is described as follows: NOX5-dependent H2O2 signal modulators, primary screen, NOX inhibitor project, cell-based, HEK293-NOX5, Amplex Red fluorescence (AID 1161). To be noted: HEK293-NOX5, ionomycin, 45 min, higher = more signal.
Chain of NADPH oxidase 5 (Homo sapiens) (Q96PH1 whole entry, looked up): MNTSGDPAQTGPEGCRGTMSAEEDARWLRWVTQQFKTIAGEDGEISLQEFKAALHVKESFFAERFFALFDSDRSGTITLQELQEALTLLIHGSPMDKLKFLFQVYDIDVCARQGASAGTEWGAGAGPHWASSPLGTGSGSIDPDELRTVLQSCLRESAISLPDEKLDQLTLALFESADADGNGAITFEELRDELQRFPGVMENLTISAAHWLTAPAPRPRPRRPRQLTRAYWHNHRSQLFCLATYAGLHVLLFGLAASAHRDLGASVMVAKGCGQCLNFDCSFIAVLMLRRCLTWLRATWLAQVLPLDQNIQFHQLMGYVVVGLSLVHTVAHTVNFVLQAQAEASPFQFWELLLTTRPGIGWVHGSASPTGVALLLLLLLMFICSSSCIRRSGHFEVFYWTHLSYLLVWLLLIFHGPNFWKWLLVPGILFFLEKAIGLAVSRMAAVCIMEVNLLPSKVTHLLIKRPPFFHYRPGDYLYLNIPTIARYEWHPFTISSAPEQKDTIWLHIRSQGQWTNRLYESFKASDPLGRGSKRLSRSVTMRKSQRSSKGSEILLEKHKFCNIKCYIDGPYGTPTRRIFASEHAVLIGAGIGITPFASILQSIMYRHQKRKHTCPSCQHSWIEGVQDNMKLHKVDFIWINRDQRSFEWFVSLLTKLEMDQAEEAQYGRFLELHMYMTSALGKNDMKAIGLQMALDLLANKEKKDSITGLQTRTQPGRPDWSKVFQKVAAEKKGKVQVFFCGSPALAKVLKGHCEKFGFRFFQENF

Activity calls are given as the source filed them. Unless noted, no rule for the calls is given here.

Chain of NADPH oxidase 2 (Homo sapiens) (P04839 whole entry, looked up): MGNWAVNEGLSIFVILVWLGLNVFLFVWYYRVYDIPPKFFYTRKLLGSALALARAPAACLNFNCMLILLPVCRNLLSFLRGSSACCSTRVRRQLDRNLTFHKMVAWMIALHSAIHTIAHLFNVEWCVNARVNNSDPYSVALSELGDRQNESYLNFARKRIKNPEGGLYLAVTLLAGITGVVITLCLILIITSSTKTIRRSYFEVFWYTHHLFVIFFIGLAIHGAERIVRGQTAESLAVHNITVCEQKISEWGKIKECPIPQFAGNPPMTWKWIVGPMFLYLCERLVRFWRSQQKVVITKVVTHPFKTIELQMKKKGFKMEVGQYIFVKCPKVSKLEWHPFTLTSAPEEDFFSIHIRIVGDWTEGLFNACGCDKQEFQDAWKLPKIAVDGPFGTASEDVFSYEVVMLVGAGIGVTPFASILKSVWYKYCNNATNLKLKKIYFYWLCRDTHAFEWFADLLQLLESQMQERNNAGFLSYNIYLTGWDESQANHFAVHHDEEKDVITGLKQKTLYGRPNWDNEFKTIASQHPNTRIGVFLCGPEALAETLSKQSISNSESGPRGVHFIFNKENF

`COCCOC(=O)N1C(=O)[C@@]2(c3ccccc31)[C@H](C(=O)N1CCN(c3ncccn3)CC1)[C@H]1C(=O)O[C@H](c3ccccc3)[C@H](c3ccccc3)N1[C@@H]2c1ccccc1OCCO`: the composite z-score in experiment [1] is 0.404; in experiment [6] it was 0.631; in [7], -0.0323; with Torsin-1A (Homo sapiens) [8], 0.545; with Torsin-1A (Homo sapiens) [9], 0.0291; in [10], 1.53. Moreover, the composite z-score in experiment [12] came to 0.867. Moreover, the z-score was -4.29 (inactive) in experiment [2]; -1.51 (inactive) in experiment [3]; -2.11 (inactive) in experiment [4]; -0.885 (inactive) in experiment [5]; 2.86 (inactive) in [11]; 10 (active) in [13]. The z-score in experiment [14] is 1.18 (inactive); in [15], -0.427 (inactive); in [16], 0.0951 (inactive); in experiment [17], 1.89; in [18], 0.89 (inactive); in [19] it was 1.09 (inactive). Besides, the z-score in experiment [20] worked out at 0.791.
For `COC(=O)C1=CC(CCCO)=CC(c2cccs2)N(Cc2cc3c(cc2Br)OCO3)C=C1C(=O)OC` (stereo not given), the composite z-score amounted to 0.46 in [1]; 1.99 in experiment [6]; 0.0659 in [7]; 0.565 with Torsin-1A (Homo sapiens) [8]; 1.12 with Torsin-1A (Homo sapiens) [9]; 0.322 in experiment [10]. For the same molecule, in experiment [12], the composite z-score is -0.0629. In addition, the z-score in experiment [2] is -1.96 (inactive); in [3] it was 0.587 (inactive); in experiment [4], 0.326 (inactive); in [5], 0.458 (inactive); in experiment [11], 0.801 (inactive); in [13] it was 5.84 (inactive). Further, the z-score is 1.17 (inactive) in experiment [14]; 0.277 (inactive) in [15]; 0.621 (inactive) in experiment [16]; -0.176 in experiment [17]; 1 (inactive) in experiment [18]; -1.26 (inactive) in experiment [19]. Also, the z-score in experiment [20] came out at 1.05.
On to `NC(=O)NCC#Cc1ccc2c(c1)[C@]1(C(=O)N2)[C@H](c2ccc(OCCO)cc2)N2[C@H](c3ccccc3)[C@H](c3ccccc3)OC(=O)[C@H]2[C@@H]1C(=O)O`, for which the composite z-score in experiment [1] was -0.129; in experiment [6] it was -0.204; in experiment [7] it was -0.128; in the experiment with Torsin-1A (Homo sapiens) [8], -0.101; with Torsin-1A (Homo sapiens) [9] it was 0.141; in experiment [10], -0.501. The composite z-score in experiment [12] was -0.0536. The z-score was -4.1 (inactive) in experiment [2]; -0.626 (inactive) in [3]; 0.155 (inactive) in experiment [4]; -0.719 (inactive) in experiment [5]; 0.53 (inactive) in experiment [11]; 2.54 (inactive) in experiment [13]. Also, the z-score in experiment [14] was -0.7 (inactive); in experiment [15], 0.623 (inactive); in experiment [16], -1.3 (inactive); in [17], 1.61; in [18], 1.97 (inactive); in experiment [19], 0.325 (inactive). In addition, the z-score in experiment [20] is -0.441.
As for `CCCCCCc1nc(-c2ccc(-c3ccc(Cl)c(Cl)c3)o2)cc2c1[Si](C(C)C)(C(C)C)OC2`, the composite z-score in experiment [1] was -0.905; in experiment [6], -1.24; in [7] it was -0.261; in the experiment with Torsin-1A (Homo sapiens) [8] it was -1.83; with Torsin-1A (Homo sapiens) [9] it was -0.526; in experiment [10] it was -0.583. In [12], the composite z-score was -0.193. The z-score in [2] was -5.45 (inactive); in experiment [3], -1.51 (inactive); in [4], -0.621 (inactive); in experiment [5] it was 1.29 (inactive); in experiment [11] it was 0.615 (inactive); in [13], 3.45 (inactive). Moreover, the z-score is 0.259 (inactive) in experiment [14]; 0.78 (inactive) in [15]; -0.84 (inactive) in experiment [16]; 1.6 in experiment [17]; -5.23 (inactive) in experiment [18]; -4.25 (inactive) in experiment [19]. Moreover, the z-score in experiment [20] was -7.11.
Regarding `O=C(NC1CC1)[C@@H]1c2ccccc2C(=O)N(Cc2cc(C(F)(F)F)cc(C(F)(F)F)c2)[C@H]1c1ccc(CO)cc1`, the composite z-score was -0.0738 in experiment [1]; 0.0581 in [6]; -0.248 in experiment [7]; -0.73 with Torsin-1A (Homo sapiens) [8]; -0.727 with Torsin-1A (Homo sapiens) [9]; 0.658 in experiment [10]. Besides, the composite z-score in [12] was -0.308. The z-score in [2] was -4.67 (inactive); in [3], 0.0176 (inactive); in [4], 1.14 (inactive); in experiment [5] it was -1.05 (inactive); in experiment [11], -0.0602 (inactive); in experiment [13], 2.63 (inactive). Besides, the z-score in experiment [14] is 0.26 (inactive); in experiment [15], 1.12 (inactive); in experiment [16], -0.558 (inactive); in [17], 2.41; in experiment [18], -0.397 (inactive); in [19] it was -1.17 (inactive). The z-score in [20] was -2.23.
